Records with an inconclusive call do not appear. The source made the active and inactive calls. Unless noted, calls come from the whole dose curve; as a rule, active = well fitted curve in either direction with a large enough effect (not every such curve was filed as active); inconclusive = small, poorly fitted or top-dose-only effect, or another doubt; inactive = flat fitted curve, though single readings scatter.
Assays:
[1] = target: Lysosomal acid glucosylceramidase (Homo sapiens) (UniProt P04062); assay: Glucocerebrosidase-p2 (AID 348; in the data active = potency below about 10 µM; note: potency is the fitted concentration of half-maximal effect); details: purified GBA, blue fluorogenic substrate, 40 min
Method in brief: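 Compounds titrated from 0.6 nM upwards against 0.2 nM enzyme in pH 5.9 citric acid/KH2PO4, taurocholate, tween-20; blue fluorogenic substrate 80 uM, 40 min room temperature, stopped and read Ex 365/Em 440 for AC50.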

[2] = AP1 Signaling Pathway (AID 357); details: ME-180 AP-1-bla reporter, EGF-induced, beta-lactamase ratio, 5 h; at 7.69 µM (top of the series) unless noted; note: % is set by controls: 0 for no effect and ±100 for the full control effect
Method in brief: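 AP-1-bla ME-180 cells with beta-lactamase reporter under AP-1 response element, stimulated with EC50 EGF; compounds titrated, 5 hours at 37 degrees Celsius. CCF4 read at 460/530 nm ratio; positive and negative modulators judged by AC50.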

[3] = NFAT Signaling Pathway (AID 444); details: Jurkat NFAT-bla M1, carbachol, beta-lactamase ratio, 5 h; at 7.69 µM (top of the series) unless noted;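 note: carbachol stimulus at about its EC50 of 1 µM final; % is set by controls: 0 for no effect and ±100 for the full control effect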
Method in brief: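 Jurkat cells with NFAT-driven β-lactamase reporter and co-expressed M1 receptor, stimulated with carbachol (final 1 uM, ~EC50), compound titration, 5 h at 37 °C. CCF4 loaded 1 h at RT; 460/530 nm ratio gave %activity and AC50.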

[4] = Stat Signaling Pathway (AID 446); details: ME-180 SIE beta-lactamase reporter, IL-6 stimulated, 5 h; at 7.69 µM (top of the series) unless noted;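 note: ME-180 cervical cancer cells given 40 pM IL-6 alongside compound; SIE-controlled beta-lactamase reporter measured as 460/530 nm FRET emission ratio; % is set by controls: 0 for no effect and ±100 for the full control effect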
Method in brief: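 ME-180 SIE-bla cells; overnight plating; cpd + IL-6 40 pM, 5 h, 37 C; LiveBLAzer 2.5 h RT; 460/530 nm emission ratio. Normalized to 300 pM IL-6 and 125 nM JAK inhibitor controls.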

[5] = target: Glucocorticoid receptor (Homo sapiens) (UniProt P04150); assay: GR-GFP Redistribution (AID 450;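 active = compounds whose dose series gives a full or clear partial fitted curve of increased nuclear translocation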; note: potency is the fitted concentration of half-maximal effect); details: U2OS GR-GFP nuclear translocation, laser cytometry, 2 h
[6] = target: Glucocorticoid receptor (Homo sapiens) (UniProt P04150); assay: GR-EFC Redistribution (AID 451; calls by dose curve; note: potency is the fitted concentration of half-maximal effect); details: CHO-K1 GR-EFC translocation, beta-gal luminescence, 2 h
Method in brief: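 CHO-K1 cells expressing nuclear EA and GR-ED fragments of b-gal; compounds titrated up to 46 uM final, 2 h at 37 C. GR nuclear translocation read as complemented b-gal luminescence after 1 h RT detection.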

[7] = target: Mitogen-activated protein kinase 10 (Mus musculus) (UniProt Q61831); assay: JNK3 AlphaScreen Assay (AID 530); details: JNK3 lysate, c-Jun phosphorylation; series mostly up to 57.1 µM;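 note: kinase came from lysate of stimulated human HepG2 cells; signal reports phosphorylation of biotinylated GST-cJun 1-79 at Ser73 with 10 µM ATP; % is set by controls: 0 for no effect and ±100 for the full control effect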
Method in brief: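 qHTS format: compounds tested as titrations against IL-1beta/TNF-alpha-activated HepG2 lysate JNK3 with biotin-GST-cJun substrate and 10 uM ATP at room temperature. Loss of anti-phospho-cJun AlphaScreen signal indicates inhibition.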

[8] = target: 3',5'-cyclic-AMP phosphodiesterase 4B (Homo sapiens) (UniProt Q07343); assay: qHTS Assay for Inhibitors of PDE-IV (AID 607; active = well fitted activation curve with a large enough effect in the main read-out, with a control signal flat, not every such curve was filed as active; note: % of control where 0% means no effect); details: HEK293 ACTOne CNG channel cells, membrane potential fluorescence; series mostly up to 22.9 µM
Method in brief: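 ACTOne HEK293 cells carry a modified cAMP-gated CNG channel and express endogenous PDE4; plated 1000 cells/well, compounds up to 22.9 uM final. Membrane-potential dye fluorescence (ex 535/em 590) was read; parental cells received 10 uM forskolin + 100 uM RO 20-1724.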

[9] = target: Cytochrome P450 2C19 (Homo sapiens) (UniProt P33261); assay: qHTS Assay for Inhibitors and Substrates of Cytochrome P450 2C19 (AID 899; active = well fitted inhibition curve with a large enough effect; note: % is set by controls: 0 for no effect and ±100 for the full control effect; nearly all actives have a fitted effect of over 60% in size); details: recombinant CYP2C19, luciferin-H EGE luminescence; series mostly up to 11.4 µM
Method in brief: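 Luminescent read-out of luciferin formed from Luciferin-H EGE (10uM, equal to KM). Enzyme 5nM in 50mM KPO4; compound added, 10 min at 37C, then NADPH regenerating system for 60 min at 37C. Full inhibition defined by 57uM ketoconazole.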

[10] = qHTS Assay for Identification of Small Molecule Agonists for Hypoxia Response Element Signaling Pathway (AID 914; active = well fitted activation curve with a large enough effect in the signal ratio, with a control signal flat, not every such curve was filed as active; the % refers to the signal ratio; note: % of control where 0% means no effect); details: ME-180 (cervical carcinoma) HRE-bla reporter, beta-lactamase ratio, CoCl2, 17 h; active compounds read high
Method in brief: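 Compounds in a titration series were added to ME-180 reporter cells alongside an EC50 level of CoCl2. After 17 hours, beta-lactamase activity was read as the 460nm/530nm emission ratio of CCF4, giving AC50 values.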

[11] = target: Cytochrome P450 2D6 (Homo sapiens) (UniProt P10635); assay: qHTS Assay for Inhibitors and Substrates of Cytochrome P450 2D6 (AID 891; active = well fitted inhibition curve with a large enough effect;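 note: luciferin methyl ether substrate demethylated by CYP2D6 with NADPH regeneration; % is set by controls: 0 for no effect and ±100 for the full control effect; nearly all actives have a fitted effect of over 60% in size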); details: recombinant CYP2D6, luciferin-ME EGE luminescence; series mostly up to 11.4 µM
Method in brief: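 Human CYP2D6 (5 nM) with 30 uM Luciferin-ME EGE (at Km) in 100 mM KPO4, compound preincubated 10 min, then NADPH regeneration system for 60 min at room temperature. Luciferin read by luminescence; normalized to 1.43 uM quinidine.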

Chain of Glucocorticoid receptor (Homo sapiens) (P04150 whole entry, looked up, the tested form may be a part): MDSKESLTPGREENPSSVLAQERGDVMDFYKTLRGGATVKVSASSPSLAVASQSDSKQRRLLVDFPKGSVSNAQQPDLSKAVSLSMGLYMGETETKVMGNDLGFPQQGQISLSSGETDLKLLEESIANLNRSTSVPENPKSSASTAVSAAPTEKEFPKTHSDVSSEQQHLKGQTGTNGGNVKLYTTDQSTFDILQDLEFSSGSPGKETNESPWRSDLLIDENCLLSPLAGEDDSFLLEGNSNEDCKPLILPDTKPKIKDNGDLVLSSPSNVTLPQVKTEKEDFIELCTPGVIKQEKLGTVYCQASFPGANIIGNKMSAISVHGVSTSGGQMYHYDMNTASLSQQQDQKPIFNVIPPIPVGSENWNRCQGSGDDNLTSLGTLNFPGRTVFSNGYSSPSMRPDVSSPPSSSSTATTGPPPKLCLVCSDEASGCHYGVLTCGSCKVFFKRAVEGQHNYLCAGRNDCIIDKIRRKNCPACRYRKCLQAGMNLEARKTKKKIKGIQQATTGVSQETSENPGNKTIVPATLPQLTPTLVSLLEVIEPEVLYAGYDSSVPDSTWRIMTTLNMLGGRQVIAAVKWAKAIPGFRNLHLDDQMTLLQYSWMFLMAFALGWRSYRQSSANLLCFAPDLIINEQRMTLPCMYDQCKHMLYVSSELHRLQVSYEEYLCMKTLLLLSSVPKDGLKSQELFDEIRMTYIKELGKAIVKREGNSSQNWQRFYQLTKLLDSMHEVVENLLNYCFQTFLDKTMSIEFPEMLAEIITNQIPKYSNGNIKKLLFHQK
Chain of Lysosomal acid glucosylceramidase (Homo sapiens) (P04062 whole entry, looked up): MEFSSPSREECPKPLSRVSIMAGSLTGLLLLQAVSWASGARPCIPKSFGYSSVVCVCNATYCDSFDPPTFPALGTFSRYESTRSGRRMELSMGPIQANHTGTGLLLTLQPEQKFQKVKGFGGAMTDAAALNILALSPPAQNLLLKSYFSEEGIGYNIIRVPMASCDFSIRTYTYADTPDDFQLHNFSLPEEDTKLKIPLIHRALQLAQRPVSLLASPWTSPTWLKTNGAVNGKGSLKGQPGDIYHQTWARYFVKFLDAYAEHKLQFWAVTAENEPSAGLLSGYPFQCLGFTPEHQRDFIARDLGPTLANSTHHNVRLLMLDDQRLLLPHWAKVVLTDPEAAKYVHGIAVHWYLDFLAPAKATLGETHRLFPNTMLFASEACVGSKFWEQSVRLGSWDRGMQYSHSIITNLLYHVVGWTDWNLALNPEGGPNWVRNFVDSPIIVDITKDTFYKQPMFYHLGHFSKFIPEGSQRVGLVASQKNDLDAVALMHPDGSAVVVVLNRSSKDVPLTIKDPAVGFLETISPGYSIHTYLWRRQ
Chain of 3',5'-cyclic-AMP phosphodiesterase 4B (Homo sapiens) (Q07343 whole entry, looked up): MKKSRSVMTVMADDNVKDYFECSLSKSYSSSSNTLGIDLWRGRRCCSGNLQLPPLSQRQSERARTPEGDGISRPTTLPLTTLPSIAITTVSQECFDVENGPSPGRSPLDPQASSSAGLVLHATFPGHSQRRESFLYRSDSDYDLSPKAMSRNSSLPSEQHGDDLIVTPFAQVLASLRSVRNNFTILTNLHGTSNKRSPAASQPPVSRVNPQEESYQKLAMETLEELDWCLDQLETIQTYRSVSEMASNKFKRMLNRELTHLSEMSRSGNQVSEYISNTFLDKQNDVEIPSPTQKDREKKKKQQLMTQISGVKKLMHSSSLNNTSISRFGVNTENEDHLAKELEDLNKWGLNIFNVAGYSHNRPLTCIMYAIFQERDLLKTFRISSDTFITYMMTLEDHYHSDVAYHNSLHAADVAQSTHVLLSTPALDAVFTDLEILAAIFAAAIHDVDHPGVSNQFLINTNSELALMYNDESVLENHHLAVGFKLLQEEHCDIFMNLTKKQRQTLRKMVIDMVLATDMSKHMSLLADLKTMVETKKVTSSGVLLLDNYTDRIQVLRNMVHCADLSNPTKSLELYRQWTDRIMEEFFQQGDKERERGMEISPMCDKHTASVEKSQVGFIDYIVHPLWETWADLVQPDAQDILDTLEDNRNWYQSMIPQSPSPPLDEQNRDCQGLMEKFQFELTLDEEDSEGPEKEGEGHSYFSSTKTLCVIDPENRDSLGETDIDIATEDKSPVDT
Chain of Cytochrome P450 2C19 (Homo sapiens) (P33261 whole entry, looked up): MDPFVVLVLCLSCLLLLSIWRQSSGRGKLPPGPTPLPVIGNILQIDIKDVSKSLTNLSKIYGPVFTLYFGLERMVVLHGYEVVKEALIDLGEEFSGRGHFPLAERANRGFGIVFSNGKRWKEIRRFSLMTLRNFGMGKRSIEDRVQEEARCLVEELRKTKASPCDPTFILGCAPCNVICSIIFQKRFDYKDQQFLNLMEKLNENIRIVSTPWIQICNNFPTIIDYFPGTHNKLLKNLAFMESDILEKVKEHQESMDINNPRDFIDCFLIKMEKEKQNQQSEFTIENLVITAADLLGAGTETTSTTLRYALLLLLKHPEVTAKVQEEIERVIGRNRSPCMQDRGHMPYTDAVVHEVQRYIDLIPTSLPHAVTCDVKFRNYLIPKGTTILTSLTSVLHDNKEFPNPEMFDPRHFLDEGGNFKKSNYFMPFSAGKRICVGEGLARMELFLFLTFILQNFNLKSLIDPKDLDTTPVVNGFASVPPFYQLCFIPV
Chain of Cytochrome P450 2D6 (Homo sapiens) (P10635 whole entry, looked up): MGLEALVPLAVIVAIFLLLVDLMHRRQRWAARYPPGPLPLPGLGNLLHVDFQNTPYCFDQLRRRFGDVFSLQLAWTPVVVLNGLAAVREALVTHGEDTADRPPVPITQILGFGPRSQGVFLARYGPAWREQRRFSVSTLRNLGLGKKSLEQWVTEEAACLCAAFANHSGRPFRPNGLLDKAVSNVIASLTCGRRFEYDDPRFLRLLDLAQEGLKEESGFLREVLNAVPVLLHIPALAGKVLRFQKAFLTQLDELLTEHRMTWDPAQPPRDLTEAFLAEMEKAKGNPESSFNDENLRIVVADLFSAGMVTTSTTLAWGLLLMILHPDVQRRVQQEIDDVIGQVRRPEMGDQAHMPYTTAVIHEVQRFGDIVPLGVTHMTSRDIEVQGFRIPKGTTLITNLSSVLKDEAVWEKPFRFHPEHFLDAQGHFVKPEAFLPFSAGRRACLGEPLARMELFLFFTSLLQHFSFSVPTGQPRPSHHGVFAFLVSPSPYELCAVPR

CC(C)CNCCc1ccccn1
inactive: Potency [1] > 11.4 µM | activity change, negative = inhibition [2] 11.4% | activity change, negative = inhibition [3] 10.3% | activity, negative = inhibition [4] 0.662% | Potency [5] > 46 µM | Potency [6] > 9.22 µM | activity change, negative = inhibition [7] 2.37% [at 11.4 µM] | outcome [8] | Potency [9] | activation [10] 5.07%

O=C(O)c1cc(N=Nc2ccc([As](=O)(O)O)cc2)ccc1O
inactive: Potency [1] > 11.4 µM | activity change, negative = inhibition [2] 6.37% | activity change, negative = inhibition [3] 6.3% | activity, negative = inhibition [4] -0.258% | Potency [5] > 46 µM | Potency [6] > 9.22 µM | activity change, negative = inhibition [7] 2.47% [at 11.4 µM] | outcome [8] | Potency [11] | Potency [9]

— PubChem BioAssay (NCATS)
